Compound activity deposited in PubChem by National Center for Advancing Translational Sciences (NCATS).
NPC1 prom act: activators of NPC1 promoter; Huh7 NPC1 promoter luciferase reporter, 24 h; Potency, µM (highest dose often 9.22 µM), for inactives: at the top dose activation, usual class: activators; 320,000 tested, 2.4% active; AID 485313; further: % of control where 0% means no effect; nearly all actives have a fitted effect of over 60% in size
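Huh7 reporter cells (NPC1 promoter driving luciferase) are dosed with compound for 24 h at 37 °C, 5% CO2; luciferase detection reagent is then added and luminescence measured after 10 min at ambient temperature.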
p53 reactivator: restores transcriptional activity of mutant p53; H1299 p53-A138V BP100-luciferase reporter, luminescence, 24 h; Potency, µM (titrated, usually from 92.2 µM), inactives show at the highest dose activity change, positive = activation, actives largely listed as activators; 320,000 tested, 0.063% active; AID 504706; further: % of control where 0% means no effect; nearly all actives have a fitted effect of over 45% in size
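p53-null H1299 cells stably carrying temperature-sensitive p53-A138V and a BP100-luciferase reporter were pinned with compounds (4-point, 1:5 series) and held 24 hrs at 37 deg C. Luminescence was read 10 min after detection reagent.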
FLuc modulator: counter-screen for miR-21 project: firefly luciferase inhibitors or activators | Potency, µM (series often up to 57.5 µM), for inactives: top-dose activity change, negative = inhibition, actives largely listed as inhibitors | P08659 | 360,000 tested, 6.9% active | purified FLuc, Km substrates, luminescence inhibition;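 further: plate controls were vehicle for no effect and reference inhibitor for full effect; nearly all actives have a fitted effect of over 55% in size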
Target sequence (P08659 whole entry, looked up): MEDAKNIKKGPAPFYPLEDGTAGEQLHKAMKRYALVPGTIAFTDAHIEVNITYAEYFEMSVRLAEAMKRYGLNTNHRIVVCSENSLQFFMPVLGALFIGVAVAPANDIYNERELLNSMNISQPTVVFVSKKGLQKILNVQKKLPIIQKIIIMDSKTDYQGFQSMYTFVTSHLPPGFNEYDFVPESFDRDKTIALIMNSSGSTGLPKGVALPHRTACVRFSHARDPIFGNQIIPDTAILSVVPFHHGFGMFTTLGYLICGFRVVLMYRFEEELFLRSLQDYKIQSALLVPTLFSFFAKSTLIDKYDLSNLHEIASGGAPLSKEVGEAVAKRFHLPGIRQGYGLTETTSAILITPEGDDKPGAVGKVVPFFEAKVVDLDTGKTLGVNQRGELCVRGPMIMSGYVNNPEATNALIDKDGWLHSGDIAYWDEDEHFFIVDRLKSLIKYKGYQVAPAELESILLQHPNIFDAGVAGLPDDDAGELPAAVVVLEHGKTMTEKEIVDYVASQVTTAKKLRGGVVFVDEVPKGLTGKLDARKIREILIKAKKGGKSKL
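Purified P. pyralis luciferase (10nM final) with 10uM D-luciferin and 10uM ATP (Km levels) in 50mM Tris acetate pH 7.5, 10mM Mg acetate, 0.01% Tween-20, 0.05% BSA; qHTS 6-point titration, ~60 µM downward; luminescence read.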
ELG1 genotoxic: induces genotoxicity in HEK293T cells with luciferase-tagged ELG1. HEK293T ELG1-luciferase reporter, luminescence, 16 h. Potency, µM (top dose mostly 46 µM), for the others: at the highest dose activity change, positive = activation, actives largely listed as activators. 330,000 tested, 1.3% active; further: % of control where 0% means no effect; nearly all actives have a fitted effect of over 60% in size
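16 hr compound incubation (37 °C, 5% CO2) of HEK293T cells carrying luciferase-tagged ELG1; luciferase then measured by ONE-Glo luminescence after 30 min at RT.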
Rab9 prom act: activators of Rab9 promoter; Huh7 Rab9 promoter-luciferase reporter, luminescence, 24 h; AID 485297; Potency, µM (top dose mostly 9.22 µM), for the others: at the highest dose activation, negative = inhibition, actives largely listed as activators; 320,000 tested, 2.8% active; further: % of control where 0% means no effect; nearly all actives have a fitted effect of over 60% in size
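Steps: seed 1500 Huh7 Rab9-luc cells per well, rest 2 h at 37 °C; add compound in DMSO; incubate 24 h; add luciferase reagent, 10 min ambient; read luminescence.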
SMN2 splice up: SMN2 splice variant enhancement; Potency, µM (series often up to 46.1 µM), for inactives: at the top dose activity change, positive = activation, actives largely listed as activators; AID 1458; 210,000 tested, 2.8% active; HEK293 SMN2-luciferase splicing reporter, luminescence, 30-36 h; further: % of control where 0% means no effect; nearly all actives have a fitted effect of over 55% in size
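HEK293 cells carry an SMN2 minigene-luciferase reporter in which exon 7 inclusion puts luciferase in frame. Cells were seeded at 2000 cells/well, attached for 10-12 hours, then exposed to compounds for 30-36 hours at 37C before ONE-Glo luminescence.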
An asterisk follows results filed as active; ? = inconclusive; / = not tested or not shown; [ ] = remark or other dose. Shown are actives, neighbours in structure and some others; about 7.3% of the full set was active somewhere. The call rests on the fitted dose curve; in most records, active means well fitted curve in the direction sought with a large enough effect; inconclusive means small, poorly fitted or top-dose-only effect, or another doubt; inactive means no such curve, though single readings can be large; an effect the other way counts as inactive or inconclusive. Potency means the concentration at half of the fitted maximal effect.

SMILES	NPC1 prom act	p53 reactivator	FLuc modulator	ELG1 genotoxic	Rab9 prom act	SMN2 splice up
Nc1ccc(N=Nc2ccc(N)cc2)cc1	?	8%	7.6µM*	?	?	14µM*
CCN(CC)c1ccc2cc(-c3nc(-c4cccs4)no3)c(=O)oc2c1	/	/	3.8µM*	/	/	/
Nc1nc(Cl)cc(NCCO)n1	/	/	/	/	/	-4%[9.22 µM]
O=C(CCl)Nc1cccc(Oc2cnccn2)c1	-15%	-14%	-7%	-14%	-9%	/
CCOc1ccc(-c2nc3c(C#N)c[nH]n3c2NC2CCCC2)cc1	/	/	0%	/	/	/
CCOc1ccccc1NC(=O)CCc1c(C)nc2c(c(C)nn2-c2ccccc2)c1C	/	/	6%	/	/	5%
O=C(c1ccc2c(c1)OCCO2)N(Cc1cccnc1)c1nc2ccc(F)cc2s1	/	/	17µM*	/	/	/
O=[N+]([O-])c1ccc(O)c(Nc2ncnc3ccc(Br)cc23)c1	1%	1%	?	-12%	-2%	/
CCOc1ccccc1/C=N/NC(=O)c1ccc(Cn2cc([N+](=O)[O-])cn2)o1	-2%	-7%	6%	1%	-5%	6%
COc1ccc(NC(=O)CCNC(=O)Cn2ccc3ccccc3c2=O)cc1OC	-6%	-7%	-2%	0%	-1%	/
CCc1ccccc1NC(=O)c1cc(S(=O)(=O)N2CCCc3ccccc32)ccc1F	/	/	5%	/	/	/
COc1cc(/C=N/NS(=O)(=O)c2ccc(C)cc2)ccc1OCc1ccc(C(=O)O)cc1	0.79µM*	-9%	0.024µM*	?	4.5µM*	/
COc1ccc(C(=O)c2oc3ccccc3c2NC(=O)c2cc(=O)c3ccc(C)cc3o2)cc1Cl	/	/	-3%	/	/	-3%
O=C(Cc1ccccc1)Nc1ccc(NC(=O)c2ccccc2)nc1	2.8µM*	14%	?	?	2.2µM*	/
COc1cccc(C(=O)Nc2cnn(C(C)C)c2)c1	?	?	?	?	2.5µM*	/
COc1ccc(OC)c(NC(=O)c2cc3c(=O)oc4ccccc4c3s2)c1	/	/	2%	/	/	6%
Cc1ccc(-c2cc(C(=O)NCCc3ccc(S(N)(=O)=O)cc3)c3ccccc3n2)cc1	4%	-1%	6µM*	-9%	14%	-2%
COc1ccccc1C(=O)Nc1nnc(-c2ccc(F)cc2)s1	3.2µM*	?	4.8µM*	14%	4.5µM*	/
COc1ccc2c(c1)c1c(c(=O)n(-c3cc(Cl)ccc3C)c(=O)n1Cc1ccc(F)cc1)n2C	/	/	-3%	/	/	/
COc1ccc(/C=N/NC(=O)c2ccc(COc3ccccc3Cl)o2)cc1	18%	3%	2.7µM*	13%	17%	14%
CCCOc1cccc(OCC(=O)Nc2nc3ccccc3[nH]2)c1	-4%	6%	?	5%	-2%	-22%
Cc1ccc(NC(=O)CSc2cn(CC(=O)N3CCOCC3)c3ccccc23)cc1Cl	/	/	-16%	/	/	/
Cn1c(=O)c2c(-c3ccccc3)n3c(c2n(C)c1=O)C(c1ccc([N+](=O)[O-])cc1)Nc1ccccc1-3 (stereo not drawn)	/	/	-4%	/	/	/
Cc1cccc(NC(=O)Cn2c(=O)n(CCCCCC(=O)NCc3ccc4c(c3)OCO4)c(=O)c3sccc32)c1	/	/	3%	/	/	-16%
COc1ccccc1-c1nc2c(c(SCc3cccc(Cl)c3)n1)Cc1c(CO)cnc(C)c1O2	/	/	-3%	/	/	/
SMILES	NPC1 prom act	p53 reactivator	FLuc modulator	ELG1 genotoxic	Rab9 prom act	SMN2 splice up
CCc1ccc(CNC(=O)c2cnc3sc4cc(OC)ccc4n3c2=O)cc1	/	/	3%	/	/	4%
O=S(=O)(Nc1ncccc1O)c1ccc(Cl)cc1	-1%	7%	0%[2.3 µM]	-11%	0%	-12%
Cc1c(/N=C(\[O-])Nc2ccc(Br)cc2)sn[n+]1C	0.28µM*	5%	1.1µM*	0.37µM*	0.1µM*	/
COc1cccc(NC(=O)Nc2cccc(-c3cn4cccnc4n3)c2)c1	/	/	6.7µM*	/	/	-7%
Cc1ccc2nc(N(CCCN(C)C)C(=O)c3ccc4ncsc4c3)sc2c1	?	?	17µM*	?	4µM*	/
COc1ccc(NC(=O)CN2CCCN(S(=O)(=O)c3ccc(Br)cc3)CC2)c(OC)c1	/	/	-8%	/	/	-28%
COc1cccc(C(=O)Nc2ccc3ccccc3c2)c1	3.2µM*	/	0.48µM*	?	0.79µM*	/
O=C(NCC(=O)N(CC1CCCO1)C(C(=O)NC1CCCC1)c1cccnc1)c1ccco1 (stereo not drawn)	-2%	10%	1%	3%	-7%	3%
COc1ccc(-c2cn3cc([N+](=O)[O-])ccc3n2)cc1OC	26%	-12%	15µM*	?	?	?
CCCc1ccc(OCc2ccc(C(=O)N/N=C/c3cccnc3)o2)cc1	0.4µM*	7%	?	0.82µM*	0.45µM*	/
c1ccc(N2OCC3Cn4c(nc5ccccc54)C32)cc1 (stereo not drawn)	8%	13%	19µM*	16%	5%	/
CCC(=O)N1CCc2cc(S(=O)(=O)NCCC(=O)Nc3ccc(C)cc3C)ccc21	/	/	-4%	/	/	1%
CC(C)(C)c1ccc(C(=O)Nc2nnc(C3=COCCO3)o2)cc1	-3%	-11%	21µM*	-3%	-2%	/
COc1cccc(C(=O)N2CCN(C(=O)c3cccc(F)c3)CC2)c1	-3%	2%	3%	3%	0%	-11%
Fc1ccc(-c2nn(-c3ccc(Cl)cc3)c3c2cnc2ccc(F)cc23)cc1	/	/	-1%	/	/	/
CCOc1ccc(NC(=O)CC2C(=O)N(c3ccc(F)cc3)C(=O)N2CCc2sccc2C)cc1 (stereo not drawn)	/	/	1%	/	/	-1%
c1cc(CSSCc2ccncc2)ccn1	/	/	/	/	/	-1%[9.22 µM]
CN1C(=O)CSc2ccc(NC(=O)Nc3ccccn3)cc21	?	0%	3µM*	4%	2.8µM*	?
O=C(Sc1cccc2cccnc12)c1ccccc1Br	-33%	14%	24µM*	14%	-23%	/
CCOC(=O)CSc1nc(C)c(C(=O)OCC)s1	1%	-13%	-18%	1%	-1%	3%
C/C(=N/NC(=O)c1ccoc1C)C12CC3CC(CC(C3)C1)C2	1%	?	?	?	4%	-3%
CC1Oc2ccccc2C=C1/C=N/NC(=O)[C@@H](C)NC(=O)OC(C)(C)C (stereo partly drawn)	-3%	-1%	-22%	-7%	0%	/
COCC(C)N=C1NN=C(c2cccs2)C(CC(=O)O)S1 (stereo not drawn)	-1%	4%	0%	1%	-5%	12%
CC(=O)Nc1cccc(-n2nnc(SCC(=O)c3ccccc3)n2)c1	2.8µM*	8%	17µM*	?	3.2µM*	/
O=c1c2ccccc2nnn1CSc1nnc2ccccn12	3.5µM*	?	15µM*	18µM*	3.2µM*	13µM*
